Experimental findings from PubChem BioAssay (Tox21) are described below.

Where “and” joins values, the source holds several entries; their conditions need not be identical. Equal entries are not always repeated. Results filed as inconclusive are left out. More than one record can exist for a structure, and the calls need not agree. Calls of active or inactive are those of the source. Unless noted, calls come from the whole dose curve; as a rule, active = well fitted curve in the direction sought with a large enough effect in the repeat runs; inconclusive = weak or mixed curves; inactive = no such curve, though single readings can be large; an effect the other way counts as inactive or inconclusive.

Assay [1] can be described thus: qHTS assay to identify small molecule agonists of the estrogen receptor alpha (ER-alpha) signaling pathway in the presence of an antagonist - cell viability counter screen (AID 1259386).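 Note: series mostly up to about 92 µM; cells exposed to compounds for 22 h at 37 °C before the viability read; nearly all actives have a fitted effect of over 30% in size.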 In a few lines: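 VM7Luc4E2 cells (endogenous full-length ER-alpha, 4×ERE-luciferase) were held 5 days in phenol red-free medium with 10% charcoal-stripped FBS, plated, then given 10.0nM ICI-182,780 and compounds at 15 concentrations for 22hr at 37C; viability read by CellTiter-Fluor fluorescence.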
(qHTS replaces the single test concentration by a dilution series.)

For assay [2], the target named is Progesterone receptor (Homo sapiens) (UniProt P06401). Nature of the assay: qHTS assay to identify small molecule agonists of the progesterone receptor (PR) signaling pathway (AID 1346784; calls by dose curve; note: nearly all actives have a fitted effect of over 30% in size). In a few lines:
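PR-UAS-bla HEK 293T cells (beta-lactamase reporter under UAS) in 2% charcoal-stripped FBS, dosed with 23 nL compound after 6 hr, incubated 16hr at 37C. LiveBLAzer B/G FRET substrate added, fluorescence read after 2 hours.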

Assay [3] shares this target. Nature of the assay: qHTS assay to identify small molecule antagonists of the progesterone receptor (PR) signaling pathway (AID 1346795; active = well fitted inhibition curve with a large enough effect in the signal ratio in the repeat runs, not every such curve was filed as active; the % refers to the signal ratio; note: potency is the fitted concentration of half-maximal effect). In a few lines:
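PR-UAS-bla HEK293T cells with beta-lactamase reporter under UAS control, in 2% charcoal-stripped FBS, treated with compounds plus 1 nM promegestone (R5020, final) for 16 hr at 37C. Read-out: FRET beta-lactamase substrate fluorescence after 2 hr at room temperature.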

A short description of assay [4]: qHTS assay to identify small molecule antagonists of the progesterone receptor (PR) signaling pathway - cell viability counter screen (AID 1346798). Note: series mostly up to about 92 µM; nearly all actives have a fitted effect of over 50% in size. In a few lines: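 PR-UAS-bla HEK293T cells, 3,000/well in 2% charcoal-stripped FBS medium, dosed with compounds plus R5020 agonist and incubated 16 h at 37C. Viability then measured in the same wells by CellTiter-Glo luminescence after 30 min at RT.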

The nature of assay [5]: qHTS assay to identify small molecule agonists of the progesterone receptor (PR) signaling pathway - cell viability counter screen (AID 1346799; calls by dose curve; note: nearly all actives have a fitted effect of over 45% in size). Summed up: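 Counter screen in the PR-UAS-bla HEK293T wells (2% charcoal-stripped FBS, 16 h compound exposure at 37 C) after the bla read. CellTiter-Glo added, 30 min at room temperature, luminescence read as cell viability.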
Assay [6] is described as follows: qHTS assay to identify small molecule antagonists of the TGF-beta/Smad signaling pathway - cell viability counter screen (AID 1346824). Note: nearly all actives have a fitted effect of over 50% in size. In a few lines: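 SBE-bla HEK 293T cells, incubated overnight, then compound plus 0.25 ng/mL TGF-beta1 (stock added) for 5 hr at 37 C. Viability was read in the same wells by CellTiter-Glo luminescence after 30 min at room temperature.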

Assay [7] is described as follows: qHTS assay to identify small molecule agonists of the TGF-beta/Smad signaling pathway - cell viability counter screen (AID 1346829). Note: top concentration of the series differs between compounds; nearly all actives have a fitted effect of over 45% in size. In a few lines: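 Cytotoxicity counter screen: CellTiter-Glo luminescence (30 min, room temperature) measured in the SBE-bla HEK 293T reporter wells after 5 hr compound treatment at 37 C and the 2 hr substrate step.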
The nature of assay [8]: qHTS assay to identify small molecule agonists of the TGF-beta/Smad signaling pathway (AID 1346859; active = well fitted activation curve with a large enough effect in the signal ratio in the repeat runs, not every such curve was filed as active; the % refers to the signal ratio; note: series mostly up to about 77 µM). In a few lines:
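SBE-bla HEK293T cells plated overnight, then compound exposure for 5 h at 37 C. Beta-lactamase reporter read with LiveBLAzer B/G FRET substrate after 2 h at room temperature, fluorescence at 405 nm excitation, 460/530 nm emission.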

The target in assay [9] is Thyrotropin-releasing hormone receptor (Homo sapiens) (UniProt P34981). Nature of the assay: qHTS assay to identify small molecule antagonists of the thyrotropin-releasing hormone receptor (TRHR) signaling pathway (AID 1346877; active = well fitted inhibition curve with a large enough effect in the repeat runs, not every such curve was filed as active; note: series mostly up to about 51 µM). In a few lines: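 TRHR-expressing HEK293 cells were seeded, cultured 18 h at 37 °C, then loaded with calcium dye for 2 h. Compounds were pre-incubated 5 min at room temperature before 1 nM TRH (final) was added, and kinetic fluorescence was recorded for 3 min.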

The target is the same in assay [10]. Nature of the assay: qHTS assay to identify small molecule agonists of the thyrotropin-releasing hormone receptor (TRHR) signaling pathway (AID 1346891; calls by dose curve; note: series mostly up to about 58 µM). Summed up: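 HEK293 cells expressing TRHR plated 18 h at 37 C/5% CO2, calcium dye-loaded 2 h at 37 C, then compound added (agonist mode); kinetic calcium fluorescence read 3 min at 1 s intervals; 15 concentrations in triplicate.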

Progesterone receptor (Homo sapiens), sequence (P06401 whole entry, looked up): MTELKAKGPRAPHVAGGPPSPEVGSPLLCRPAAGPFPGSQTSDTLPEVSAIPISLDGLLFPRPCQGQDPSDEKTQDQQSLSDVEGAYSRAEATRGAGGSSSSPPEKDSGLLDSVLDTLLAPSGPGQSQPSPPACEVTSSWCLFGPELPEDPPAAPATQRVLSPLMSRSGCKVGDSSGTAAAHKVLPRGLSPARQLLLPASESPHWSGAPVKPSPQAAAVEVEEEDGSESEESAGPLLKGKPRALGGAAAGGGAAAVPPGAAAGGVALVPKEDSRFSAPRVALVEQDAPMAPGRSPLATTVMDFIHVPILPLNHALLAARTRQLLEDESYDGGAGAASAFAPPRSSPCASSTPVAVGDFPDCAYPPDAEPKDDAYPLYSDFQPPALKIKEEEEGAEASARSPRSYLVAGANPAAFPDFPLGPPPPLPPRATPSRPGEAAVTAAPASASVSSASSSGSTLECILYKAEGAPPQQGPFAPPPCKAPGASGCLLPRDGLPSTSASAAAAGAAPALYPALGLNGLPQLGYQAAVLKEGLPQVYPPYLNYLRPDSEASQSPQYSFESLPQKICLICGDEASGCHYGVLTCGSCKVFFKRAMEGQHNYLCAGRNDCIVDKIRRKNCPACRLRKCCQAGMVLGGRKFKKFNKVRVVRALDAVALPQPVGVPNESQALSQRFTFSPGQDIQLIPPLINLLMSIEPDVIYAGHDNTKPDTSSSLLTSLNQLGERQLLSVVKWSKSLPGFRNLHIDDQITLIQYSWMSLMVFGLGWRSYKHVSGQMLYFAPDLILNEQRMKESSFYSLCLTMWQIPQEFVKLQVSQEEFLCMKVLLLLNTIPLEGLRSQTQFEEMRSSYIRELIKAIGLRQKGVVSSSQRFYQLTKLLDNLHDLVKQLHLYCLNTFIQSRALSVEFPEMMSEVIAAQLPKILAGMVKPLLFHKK
Thyrotropin-releasing hormone receptor (Homo sapiens), sequence (P34981 whole entry, looked up): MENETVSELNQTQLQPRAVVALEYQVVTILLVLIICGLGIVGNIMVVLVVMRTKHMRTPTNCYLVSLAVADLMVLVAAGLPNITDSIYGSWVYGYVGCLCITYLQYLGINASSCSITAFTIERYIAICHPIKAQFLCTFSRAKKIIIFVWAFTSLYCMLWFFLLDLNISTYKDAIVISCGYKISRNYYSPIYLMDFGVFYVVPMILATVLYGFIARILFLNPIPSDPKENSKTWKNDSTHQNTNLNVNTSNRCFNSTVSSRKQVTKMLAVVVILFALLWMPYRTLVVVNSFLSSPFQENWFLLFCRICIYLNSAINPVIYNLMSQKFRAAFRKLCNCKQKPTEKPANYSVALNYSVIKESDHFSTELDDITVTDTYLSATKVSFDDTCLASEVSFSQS

With `C=C(C)C#N`, the Potency entry in [1], in [2], in assay [3], in assay [4], in assay [5] and in [6] was “inactive” throughout. The Potency entry in assay [7], in assay [8] and in [9] was “inactive” throughout. In assay [10], the call was inactive.
Consider `CN(C)c1ccccc1`, for which the Potency result in [1], in assay [2], in assay [3], in [4], in [5] and in assay [6] was “inactive” throughout. Also, the Potency result in assay [7], in assay [8] and in [9] was “inactive” throughout. In assay [10], the call was inactive.
In the case of `COP(=S)(OC)Oc1ccc(S(=O)(=O)N(C)C)cc1`, the Potency entry in [1], in assay [2], in assay [3], in assay [4], in [5] and in assay [6] was “inactive” in each case. Further, the Potency entry in assay [7] and in assay [8] was “inactive” in each case.
With `CNC(=S)S`, the Potency result in assay [1], in assay [2], in assay [3], in assay [4], in [5] and in assay [6] was “inactive” throughout. Further, the Potency result in [7], in assay [8] and in [9] was “inactive” throughout. Further, the call in assay [10] was inactive.
Consider `Nc1ncn[nH]1`, for which the Potency result in assay [1], in [2], in assay [3], in assay [4], in assay [5] and in assay [6] was “inactive” each time. Besides, the Potency entry in [7] and in assay [8] was “inactive” throughout.
Take `COP(=S)(OC)Oc1ccc(Sc2ccc(OP(=S)(OC)OC)cc2)cc1`: the Potency result in [1], in [2], in [4], in [5], in assay [6] and in [7] was “inactive” each time. Also, the Potency entry in assay [8] and in [9] was “inactive” each time. Also, the Potency in assay [3] was 54.5 µM (active) and inactive. In assay [10], the compound was called inactive.
`Cc1cc(Cl)ccc1N=CN(C)C`: the Potency entry in [1], in assay [2], in assay [3], in assay [4], in assay [5] and in assay [6] was “inactive” in each case. Further, the Potency result in assay [7], in [8] and in assay [9] was “inactive” in each case. Besides, in assay [10], the compound was classed as inactive.
Regarding `Clc1cccc(C(Cl)(Cl)Cl)n1`, the Potency entry in assay [1], in assay [2], in assay [3], in assay [4], in [5] and in [6] was “inactive” throughout. Besides, the Potency result in assay [7] and in [8] was “inactive” in each case.
On to `CCNCC`, for which the Potency entry in assay [1], in assay [2], in assay [3], in [4], in assay [5] and in assay [6] was “inactive” each time. Besides, the Potency result in [7], in [8] and in assay [9] was “inactive” each time. In assay [10], the outcome was inactive.
Take `Clc1cccc(Cl)c1`: the Potency result in assay [1], in assay [2], in assay [3], in assay [4], in assay [5] and in assay [6] was “inactive” in each case. Besides, the Potency result in [7], in [8] and in assay [9] was “inactive” each time. Moreover, the compound was classed as inactive in assay [10].
In the case of `O=C1Nc2ccc(Cl)cc2C(c2ccccc2)=NC1O` (configuration not stated), the Potency entry in [1], in [2], in assay [3], in assay [4], in assay [5] and in assay [6] was “inactive” each time. Further, the Potency result in assay [7] and in assay [8] was “inactive” in each case.
Turning to `Cl`, the Potency entry in assay [1], in [2], in assay [3], in assay [4], in assay [5] and in assay [6] was “inactive” throughout. For the same compound, the Potency result in [7] and in assay [8] was “inactive” in each case.
For the compound `CCCCSP(=O)(SCCCC)SCCCC`, the Potency result in assay [1], in assay [2], in assay [4], in [5], in assay [6] and in assay [7] was “inactive” in each case. Moreover, the Potency entry in [8] and in assay [9] was “inactive” throughout. For the same compound, the Potency in assay [3] was 23.8 µM (active) and 24.3 µM (active). For the same compound, the result in [10] was inactive.
`CCOC(=O)c1ccccc1N`: the Potency entry in assay [1], in [2], in assay [3], in assay [4], in assay [5] and in assay [6] was “inactive” throughout. For the same compound, the Potency entry in assay [7], in assay [8] and in [9] was “inactive” each time. Also, the result in assay [10] was inactive.
Take `N#Cc1cccnc1`: the Potency entry in [1], in assay [2], in [3], in [4], in [5] and in assay [6] was “inactive” each time. Besides, the Potency entry in assay [7], in assay [8] and in assay [9] was “inactive” each time. For the same compound, the call in assay [10] was inactive.
Take `CN(C)P(=O)(N(C)C)N(C)C`: the Potency result in [1], in assay [2], in [3], in assay [4], in assay [5] and in [6] was “inactive” in each case. Moreover, the Potency entry in assay [7], in [8] and in assay [9] was “inactive” in each case. Moreover, the outcome in assay [10] was inactive.
`CC(O)CN(CC(C)O)CC(C)O` (configuration not stated): the Potency entry in assay [1], in assay [2], in assay [3], in assay [4], in assay [5] and in assay [6] was “inactive” throughout. Besides, the Potency result in [7], in [8] and in assay [9] was “inactive” each time. Further, the call in assay [10] was inactive.
Take `CC(C)CON=O`: the Potency entry in assay [1], in [2], in assay [3], in assay [4], in assay [5] and in assay [6] was “inactive” in each case. Besides, the Potency entry in assay [7] and in assay [8] was “inactive” throughout.
Turning to `CC(C)COC(=O)c1ccccc1C(=O)OCC(C)C`, the Potency result in assay [1], in assay [2], in [3], in assay [4], in assay [5] and in [6] was “inactive” in each case. For the same compound, the Potency result in [7], in assay [8] and in assay [9] was “inactive” in each case. For the same compound, the outcome in assay [10] was inactive.
Take `CCCCOC(=O)COC(=O)c1ccccc1C(=O)OCCCC`: the Potency entry in assay [1], in assay [2], in assay [3], in assay [4], in [5] and in assay [6] was “inactive” in each case. Moreover, the Potency entry in assay [7] and in assay [8] was “inactive” in each case.
For `CCOP(=S)(OCC)OP(=S)(OCC)OCC`, the Potency entry in assay [1], in assay [2], in assay [3], in [4], in assay [5] and in assay [6] was “inactive” in each case. In addition, the Potency entry in assay [7], in [8] and in assay [9] was “inactive” each time. Also, in [10], the call was inactive.
With `C[N+](C)(C)CC(=O)O`, the Potency result in assay [1], in [2], in assay [3], in assay [4], in assay [5] and in [6] was “inactive” in each case. The Potency result in [7] and in assay [8] was “inactive” throughout.
Turning to `COP(=O)(NC(C)=O)SC` (configuration not stated), the Potency entry in [1], in assay [2], in assay [3], in assay [4], in assay [5] and in assay [6] was “inactive” each time. Further, the Potency result in [7], in assay [8] and in assay [9] was “inactive” in each case. In addition, the compound was classed as inactive in assay [10].
Take `Brc1ccc(Br)cc1`: the Potency entry in assay [1], in [2], in [3], in assay [4], in [5] and in assay [6] was “inactive” throughout. For the same compound, the Potency entry in assay [7] and in assay [8] was “inactive” in each case.
With `COc1ccc(CO)cc1`, the Potency entry in assay [1], in assay [2], in [3], in assay [4], in assay [5] and in assay [6] was “inactive” each time. Also, the Potency entry in assay [7], in [8] and in assay [9] was “inactive” in each case. Also, the result in [10] was inactive.
